From PubChem
ALOX12 inh: Primary qHTS assay for inhibitors of human arachidonate 12S-lipoxygenase (ALOX12): Round 2; Polyunsaturated fatty acid lipoxygenase ALOX12 (Homo sapiens), P18054; purified 12hLO, xylenol orange hydroperoxide absorbance; Potency, µM (titrated, usually from 108 µM), usual class: inhibitors; 580,000 tested, 1.1% active
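Purified human 12hLO (150 nM final) in 25 mM Hepes, 0.01% Triton X-100, pH 7.0 was preincubated 15 min at room temperature with compound. Then 40 uM arachidonic acid was added, 30 min. Hydroperoxide was read by Fe-XO absorbance ratio 573/405 nm.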
HP1b chromo inh: HTS for Inhibitors of HP1-beta Chromodomain Interactions with Methylated Histone Tails | Chromobox protein homolog 1 (Homo sapiens), P83916 | AlphaScreen HP1-beta / biotin-H3K9me3 peptide binding | Potency, µM (titrated, usually from 114 µM), usual class: inhibitors | 390,000 tested, 0.56% active; note: nearly all actives have a fitted effect of over 70% in size
Target sequence (P83916 whole entry, looked up): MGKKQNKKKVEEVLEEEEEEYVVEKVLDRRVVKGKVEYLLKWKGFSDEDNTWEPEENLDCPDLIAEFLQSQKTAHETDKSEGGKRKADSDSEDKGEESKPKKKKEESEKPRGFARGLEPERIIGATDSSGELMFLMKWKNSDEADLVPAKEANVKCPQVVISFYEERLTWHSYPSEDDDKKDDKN
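Compound inhibition of the preformed complex between 50 nM HP1-beta and 50 nM biotinylated H3K9me3 peptide was read by AlphaScreen. Buffer was PBS pH 7.4 with 0.01% Tween-20. Incubations ran 30 min at room temperature, with 10 ug/mL donor/acceptor beads.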
Sfp inh: qHTS Assay for Inhibitors of Bacillus subtilis Sfp phosphopantetheinyl transferase (PPTase) | 4'-phosphopantetheinyl transferase ffp (Bacillus subtilis), Q9F4F7 | Biochemical Sfp PPTase activity, qHTS | Potency, µM, actives largely listed as inhibitors | 310,000 tested, 3.5% active;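 note: the enzyme is Sfp with the accession as filed and its product quenches rhodamine fluorescence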
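With Hepes-Na pH 7.6 buffer containing 10 mM MgCl2, Sfp (15 nM) modified BHQ-2-YbbR (12.5 uM) using rhodamine-CoA (5 uM). Two reads 30 minutes apart at 525/598 nm yielded each well's rate.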
JMJD2A Tudor inh: qHTS Assay for Inhibitors of JMJD2A-Tudor Domain. 390,000 tested, 4.4% active. Potency, µM (titrated, usually from 114 µM), hits mostly inhibitors. AlphaScreen JMJD2A-Tudor / H3K4me3 peptide binding; note: nearly all actives have a fitted effect of over 50% in size
BAZ2B inh: qHTS Assay for Inhibitors of BAZ2B; AlphaScreen BAZ2B-H3K14Ac peptide displacement; Potency, µM (highest dose often 114 µM), usual class: inhibitors; 360,000 tested, 4.4% active; note: nearly all actives have a fitted effect of over 60% in size
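AlphaScreen displacement of biotin-H3(5-23)K14Ac peptide (50 nM final) from BAZ2B (50 nM final) in PBS pH 7.4, 0.01% Tween-20; complex preformed 30 min RT, then compounds (top 110 uM) 30 min RT, beads 20 min dark.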
G9a inh: qHTS Assay for Inhibitors of Histone Lysine Methyltransferase G9a | Histone-lysine N-methyltransferase EHMT2 (Homo sapiens), Q96KQ7 | G9a H3K9 monomethylation, AlphaScreen, 2 h | Potency, µM (series often up to 102 µM), usual class: inhibitors | 350,000 tested, 8.8% active | AID 504332, 2011; note: nearly all actives have a fitted effect of over 75% in size
Target sequence (Q96KQ7 913-1193 limits assumed): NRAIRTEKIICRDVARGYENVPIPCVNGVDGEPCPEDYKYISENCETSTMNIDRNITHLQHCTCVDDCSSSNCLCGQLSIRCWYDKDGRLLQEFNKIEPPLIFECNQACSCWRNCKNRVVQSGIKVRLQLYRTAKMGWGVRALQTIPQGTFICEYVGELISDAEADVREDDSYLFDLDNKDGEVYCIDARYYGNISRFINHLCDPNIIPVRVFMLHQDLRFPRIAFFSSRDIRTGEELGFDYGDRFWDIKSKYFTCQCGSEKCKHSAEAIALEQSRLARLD
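Quantitative HTS format: methyltransferase activity on a biotin-tagged H3K9 peptide is measured by AlphaScreen, using a rabbit anti-monomethyl-H3K9 antibody with streptavidin donor and anti-IgG acceptor beads. Final levels are 20 nM enzyme, 500 nM peptide, 20 uM SAM; 2 h RT.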
Numbers stand for hits; n = inactive; u = inconclusive; x = not tested or not shown; ! = not active in a repeat; [ ] = remark or other dose. Most compounds without a hit are left out; they make up all but 8.7% or so of the library. Calls come from the whole dose curve; as a rule, active = well fitted curve in the direction sought with a large enough effect; inconclusive = small, poorly fitted or top-dose-only effect, or another doubt; inactive = no such curve, though single readings can be large; an effect the other way counts as inactive or inconclusive.

SMILES	ALOX12 inh	HP1b chromo inh	Sfp inh	JMJD2A Tudor inh	BAZ2B inh	G9a inh
OC(CN1CCOCC1)Cn1c2ccccc2c2ccccc21 (stereo not drawn)	n	n	n	n	n	u
CN(C)c1nc2c(c(=O)[nH]1)CCN(Cc1ccc(OC(F)(F)F)cc1)CC2	n	x	x	x	x	x
CCCS(=O)(=O)N1CCC(N2CC(OCC3CC3)C23CCOCC3)CC1 (stereo not drawn)	n	x	x	x	x	x
O=C/C(=C\Nc1ccc(Cl)cn1)c1nc2cc(Cl)ccc2o1	n	n	n	n	n	n
Cc1ccc(C2=NN(C(=O)CCC(=O)O)C(c3cn(-c4ccccc4)nc3-c3ccc(C)cc3)C2)cc1 (stereo not drawn)	n	n	89µM	50µM	x	u
O=C(c1cnn2c1NC(c1ccc(Br)cc1)CC2C(F)(F)F)N1CCN2CCCC2C1 (stereo not drawn)	n	n	n	n	x	u
CC12CCC(C(=O)N(CCCCN3CCN(Cc4ccccc4)CC3)C1=O)C2(C)C (stereo not drawn)	u	n	n	u	n	56µM
CCCCOC(=O)C1CCCC(C)N1 (stereo not drawn)	u	n	n	22.4µM	n	28.2µM
CCOc1ccc(/C(O)=C2/C(=O)C(=O)N(c3ccccn3)C2c2ccc(C)cc2)c(C)c1 (stereo not drawn)	u	u	n	35µM	n	50µM
Cc1cc(C(=O)OCC(=O)N2CC(=O)Nc3ccccc32)c(C)n1-c1ccccc1	n	u	n	56µM	50µM	u
CC(=O)[C@@H]1[C@@H]2C(=O)N(Cc3ccccc3)C(=O)[C@@H]2C2c3ccccc3C=CN21 (stereo partly drawn)	n	n	n	u	n	2.8µM
Cc1ccc(C(=O)c2ccccc2C(=O)OCC(=O)c2cccs2)cc1C	n	x	x	x	x	x
O=C(NCCc1ccccn1)C1CCC1	n	x	x	x	x	x
c1ccc(Nc2cccc(Nc3ccccc3)c2)cc1	u	40µM	n	32µM	13µM	16µM
NS(=O)(=O)c1ccc(N2N=C(c3ccccc3)CC2c2cccc(F)c2)cc1 (stereo not drawn)	n	n	n	n	n	n
Cc1c(CCC(=O)O)c(=O)oc2cc3occ(-c4ccc(Cl)cc4)c3cc12	u	n	u	n	n	n
Cc1ccc2c(c1)c1c3n2CCN(CC(O)CNC(C)C)C3CCC1 (stereo not drawn)	u	n	n	u	u	u
Cc1nn(CC(=O)NC(C)(C)C)c(C)c1S(=O)(=O)N1CCCC(C(=O)N2CCCC2)C1 (stereo not drawn)	n	x	x	x	x	x
S=c1[nH]nc(CCc2ccccc2)n1Cc1ccccc1	u	n	n	u	n	3.5µM
Cc1ccc2cccc(OC(=O)/C=C\c3ccccc3)c2n1	n	n	n	20µM	n	n
COC(=O)c1c(NC(=O)C2COc3ccccc3O2)sc2c1CCN(C(C)=O)C2 (stereo not drawn)	n	n	n	n	n	n
CSCc1nc2sc(C(=O)Nc3nc(C)cs3)c(C)c2c(=O)[nH]1	n	n	n	n	u	44.7µM
CCOc1ccc(N=Nc2c(N)[nH][nH]c2=O)cc1	u	n	n	79.4µM	u	3.55µM
COc1cccc(OCCn2cccc2/C=C2/C(=N)N3OC(C)=CC3=NC2=O)c1	n	n	n	n	u	18µM
Cc1[nH]nc2c1C(c1c(F)cccc1Cl)C1=C(COC1=O)N2 (stereo not drawn)	n	x	x	x	x	x
SMILES	ALOX12 inh	HP1b chromo inh	Sfp inh	JMJD2A Tudor inh	BAZ2B inh	G9a inh
COc1ccc(-c2cc(C(F)F)n3ncc(C(=O)Nc4cc(C)on4)c3n2)cc1	n	n	79µM	n	79µM	x
CC1(C)CN(Cc2nnc(-c3cccc(F)c3)o2)CC[C@]1(C)O	n	x	x	x	x	x
CS(=O)(=O)Nc1cccc(-c2cc(NCc3cccs3)ncn2)c1	u	x	n	x	x	n[0.501 µM]
O=C1N(c2ccccc2)c2ccccc2C1(Cc1ccncc1)Cc1ccncc1	24µM!	n	n	n	u	13µM!
Cc1ccc(Nc2nnc(SCC(=O)Nc3ncc(C(F)(F)F)cc3Cl)s2)cc1	n	n	n	n	n	7.1µM
CCOc1ccc2nc(NC(=S)N(C)C)sc2c1	45µM	u	40µM	13µM	35µM	1.6µM
COc1ccc(CNc2ccnc(-c3ccc4c(c3)OCO4)n2)c(OC)c1	20µM	x	45µM	x	x	n[0.501 µM]
Fc1ccccc1CCNc1c2c(nc3ncnn13)CCCC2	n	n	n	n	n	50.1µM
CCN(CC)CCCN(C/C=C/c1ccccc1)C/C=C/c1ccccc1	0.708µM	x	x	x	x	x
Nc1[nH]ncc1N=Nc1ccc(Cl)cc1	u	n	n	n	u	n
O=C(O)CC(C(=O)OCC1CCCO1)N1CCOCC1 (stereo not drawn)	u	n	n	n	n	n
Cc1ccc(-c2nc(CCNC(=O)Nc3cccc(F)c3)co2)cc1	n	x	x	x	x	x
Cc1ccc(C2C(C#N)=C(N)Oc3c2sc2ccccc32)o1 (stereo not drawn)	x	x	56.2µM	x	u	15.8µM
CCCCn1nnnc1SCC(=O)Nc1ccc(N(C)C)cc1	n	n	n	u	n	45µM
N#CCCn1c(SCC(=O)Nc2ccc(N3CCCCC3)cc2)nc2ccccc21	n	x	x	x	x	x
CCN(Cc1ccccc1)C(=O)C1CCCN(C2CCN(C(=O)C3CC3)CC2)C1 (stereo not drawn)	n	x	x	x	x	x
NC(=O)[C@@H]1CCCN1C(C(=O)O)c1cn(CCC(=O)O)c2cc(F)ccc12 (stereo partly drawn)	n	x	x	x	x	x
COc1cc(NS(=O)(=O)c2ccc(N/C=C(\C#N)c3nc4cc(Cl)ccc4o3)cc2)nc(OC)n1	u	n	n	u	n	n
Cc1ccc(-c2ccccc2NC(=O)CS(=O)CC(=O)Nc2ccc(C)c(Cl)c2)o1 (stereo not drawn)	39.8µM	n	n	n	n	35.5µM
O=C(N/N=C\c1ccc([N+](=O)[O-])s1)C1COc2ccccc2O1 (stereo not drawn)	n	n	n	u	n	n
O=C(O)CC1C(=O)NCCN1Cc1ccc(F)cc1Cl (stereo not drawn)	n	x	x	x	x	x
CNC(=S)Nc1ccc(C(N)=O)cc1	n	n	79µM	n	n	x
O=C(COc1ccccc1)Nc1nc(-c2cccnc2)cs1	n	n	x	n	n	u
CC(/C=C1\N=C(SCc2ccccc2Cl)SC1=O)=C\c1ccccc1	n	u	n	56.2µM	u	n
CC12CCC(=O)N1C(C(=O)O)Cc1c2[nH]c2ccccc12 (stereo not drawn)	n	n	n	79.4µM	n	u
CCOC(=O)C1CCN(C(=O)CCC(=O)NNc2nc3ccccc3c3nc(C)nn23)CC1	n	n	n	n	n	45µM
O=C(O)C1(c2ccc(Cl)cc2)CCOCC1	n	x	x	x	x	x
